Screens from PubChem BioAssay.
In the library only some 4.6% were active in any assay of this set; here they are far more common.
NLRP3 yeast inh – blocks the NALP3 inflammasome reconstituted in yeast; Yeast reconstituted NLRP3/ASC/caspase-1, beta-gal luminescence, 24 h; hit rate 0.39% among 330,000; inhibition, % at 10 µM;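 active = inhibition of 50% or more; inactive = inhibition below 50%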;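 also: plate controls were induced DMSO wells for no effect and uninduced yeast grown without galactose for full effect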
tim10-1 inh – inhibits growth of tim10-1 mutant yeast. S. cerevisiae tim10-1 ts strain growth, BacTiter-Glo, 24 h. inhibition, % at 20 µM. hit rate 2.2% among 330,000. AID 463190;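 active = inhibition of at least 40%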;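 also: mutant grown at 25 °C; 0% = DMSO wells with yeast and 100% = wells holding no yeast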
TIM10 inh – inhibits growth of TIM10 yeast strain; S. cerevisiae TIM10 strain growth, BacTiter-Glo luminescence, 24 h; inhibition, % at 10 µM; hit rate 1.4% among 330,000;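 active = inhibition of 40% or more at the single tested concentration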;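 also: wild-type TIM10 isogenic control strain grown at permissive 25 °C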
SKKanGAS inh – blocks kanamycin growth of S. pyogenes SKKanGAS strain; AID 1662; inhibition, % at 7.5 µM; hit rate 1.3% among 300,000; BacTiter-Glo, 6 h;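 active = mean replicate score, as percent of positive control median, at least 50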;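 also: strain carries kanamycin resistance gene driven by streptokinase promoter and grows in 40 µg/ml kanamycin; loss of luminescence reflects streptokinase promoter inhibition or plain growth inhibition; 0% = median of DMSO wells and 100% = positive control at its reference dose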
PfHsp90 yeast 2 – inhibits growth of yeast expressing Plasmodium falciparum Hsp90; hit rate 0.32% among 310,000; inhibition, % at 9.4 µM; AID 504621; S. cerevisiae expressing PfHsp90, BacTiter-Glo ATP, 48 h; yeast lacking PDR1 and PDR3 efflux regulators;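 active = every replicate shows inhibition above about 80%, whatever the replicate mean, limit read from the data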;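 also: 0% = DMSO neutral controls and 100% = 20 µM radicicol positive controls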
tim23-1 inh – growth inhibitors of tim23-1 mutant yeast; S. cerevisiae tim23-1 growth, BacTiter-Glo luminescence, 24 h; inhibition, % at 20 µM; hit rate 1.3% among 330,000; AID 463212;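 active = growth inhibition of the mutant yeast at or above 50%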;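 also: temperature-sensitive mutant grown at 25 °C; plate controls were DMSO-treated mutant yeast for no effect and medium wells lacking yeast for full effect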
tim10 confirm – confirmation of TIM10 yeast growth inhibitors; shares compounds with TIM10 inh; S. cerevisiae tim10 strain growth, BacTiter-Glo luminescence, 24 h; inhibition, % at 10 µM; hit rate 63% among 4,600;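 active = inhibition of yeast growth at or above a set limit in either of two replicates at 10 µM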;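 also: this counterscreen used the strain with wild-type TIM10; 0% = yeast with DMSO and 100% = medium wells lacking yeast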
* = called active by the depositor; . = no result shown.

SMILES | NLRP3 yeast inh | tim10-1 inh | TIM10 inh | SKKanGAS inh | PfHsp90 yeast 2 | tim23-1 inh | tim10 confirm
COc1ccc(NC(NC(=O)c2ccc(OC)cc2)C(Cl)(Cl)Cl)cc1 (stereo not given) | -2 | 33 | 42* | 7 | -1 | 35 | 26*
CC(=O)c1cnc2nc(SCc3ccc(C)cc3)nn2c1C | 33 | 17 | -1 | 5 | -3 | 18 | .
CC(=O)OCCC(NS(=O)(=O)OCC(Cl)(Cl)Cl)c1ccccc1 (stereo not given) | 0 | 16 | 11 | 1 | -2 | 21 | .
O=C(N/N=C/c1ccc([N+](=O)[O-])o1)c1sc2ccccc2c1Cl | 10 | 25 | 69* | 12 | 104* | 47 | 65*
O=C(ONc1ccc(N=NC(=O)c2ccccc2O)cc1)c1ccccc1 | 21 | 39 | 42* | 7 | 0 | 38 | 8
CN(C)/C(=N\S(=O)(=O)c1ccccc1)c1ccc(F)cc1 | 12 | -11 | 61* | 2 | -19 | 4 | 0
COc1ccc(NC(=O)CN(C)C(=O)c2ccc3[nH]c4c(c3c2)CC(C)CC4)cc1 (stereo not given) | 9 | 18 | 11 | 1 | . | 40 | .
CCc1ccc(N(C(=O)c2ccco2)C(C(=O)NC2CCCC2)c2ccco2)cc1 (stereo not given) | -1 | 27 | 42* | 3 | -62 | 23 | -27
CCN1C(=O)/C(=C/c2nc3ccccc3c(=O)n2-c2ccccc2)c2ccccc21 | -5 | 25 | 43* | 11 | -7 | 42 | 26
CCOc1cc(/C=C2\SC(=NC)N(C)C2=O)c(Br)cc1OC(C)=O | -32 | 34 | 82* | 7 | -8 | 29 | 29
COc1ccccc1CNC(=O)CC12CC3CC(CC(Br)(C3)C1)C2 | 22 | 26 | 7 | -17 | -13 | 14 | .
O=C(c1cc(Cl)ccc1[N+](=O)[O-])n1cnc2ccccc21 | -4 | 35 | 41* | -5 | -25 | 48 | 29
CSc1sc(C(=O)NC(=O)NCc2ccncc2)c(C)c1-c1ccon1 | 9 | 1 | 9 | 0 | 0 | 14 | .
COc1cc2cc(CCO)oc(=O)c2cc1OC | 4 | -1 | -8 | . | 7 | 6 | .
O=C(Cn1cncn1)N/N=C/c1cccnc1 | 8 | -2 | -13 | 0 | -9 | 12 | .
COc1ccc(N2C(=O)CC(Sc3nc(C)cc(C)c3C#N)C2=O)cc1 (stereo not given) | 5 | 30 | 42* | 1 | 7 | 31 | 28*
OCCNC(=S)NCCc1ccccc1 | -4 | 11 | 0 | 0 | -28 | 8 | .
CCc1n[nH]c(=S)n1/N=C/c1cc(Br)c(OC)cc1OC | 12 | 32 | 53* | 1 | 28 | 28 | -15
O=C(NC1CCCC1)c1cccc(Cl)c1 | -10 | -10 | -2 | -4 | 9 | 8 | .
NC(=O)C1Cc2ccccc2CN1S(=O)(=O)c1cccs1 (stereo not given) | 3 | 15 | 9 | . | 0 | 9 | .
O=C(Nc1nnc(SCc2ccc(F)cc2)s1)c1cccnc1Cl | 12 | 12 | 15 | 12 | -20 | 11 | .
O=C(c1ccco1)N1CCN=C1SCc1cccc(F)c1 | 7 | -10 | 96* | -4 | 5 | 20 | -3
O=c1[nH]c(NCCCO)nc2c1C1(CCCC1)Cc1ccccc1-2 | 5 | 10 | 9 | -11 | 7 | 14 | .
CCN(C(=O)c1cc2cc3ccc(C)cc3nc2o1)c1ccc(OC)cc1 | 20 | 35 | 44* | 8 | 1 | 38 | -9
O=C(c1cn(-c2ccccc2)nc1-c1ccc(Cl)cc1)N1CCOCC1 | 10 | 35 | 31 | 11 | -32 | 46 | .
COc1ccc(CNCCC(c2ccc(OC(C)C)cc2)c2ccccc2OC)cc1 (stereo not given) | 20 | 2 | 24 | 2 | -12 | 15 | .
Cn1cc([N+](=O)[O-])c(C(=O)Nc2cc(Oc3ccccc3)cc([N+](=O)[O-])c2)n1 | . | . | . | 7 | 1 | . | .
O=[N+]([O-])c1ccc(Sc2nc3ccccc3o2)c([N+](=O)[O-])c1 | 42 | 19 | 47* | 9 | . | -183 | 68*
CCCN(CC1CC1)C(=S)NC(=O)C1CC1 | 6 | 7 | -2 | -2 | -1 | 7 | .
